Shiga inhibitor: A qHTS for Small Molecule Inhibitors of Shiga Toxin; Vero cells, Shiga toxin protein synthesis inhibition reporter; inhibition, % at 38.7 µM; 290,000 tested, 9.2% active; AID 2315, 2010; in the data active = inhibition mostly above about 28%, no sharp cut-off; inactive = mostly below about 43%; also: 0% is about no effect
LmPK inhibitor: qHTS Assay for Inhibitors of Leishmania Mexicana Pyruvate Kinase (LmPK) | Potency, µM (doses to about 57.5 µM), inactives show at the highest dose activity change, negative = inhibition, hits mostly inhibitors | purified LmPK, Kinase-Glo ATP luminescence, 1 h | AID 1721, 2009 | Q27686 | 290,000 tested, 0.37% active; also: potency is read from the fitted curve at half-maximal effect; % is scaled to controls: 0 for no effect and ±100 for the full control effect
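Purified LmPK (0.1 nM) converted ADP (0.1 mM) to ATP with PEP (0.5 mM) in imidazole buffer pH 7.2 with KCl and MgCl2, 1 h at room temperature. ATP was read by Kinase-Glo luminescence; data normalized to uninhibited and no-enzyme controls.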
NS1 function inh: qHTS Assay for Inhibitors of Influenza NS1 Protein Function. Potency, µM (titrated, usually from 46.1 µM), for the others: at the top dose activity, positive = more growth. 270,000 tested, 0.4% active; calls by dose curve; also: potency is read from the fitted curve at half-maximal effect; actives are rising curves; nearly all actives have a fitted effect of over 50% in size
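Recovery from NS1-induced slow growth read by OD600 in budding yeast switched to galactose assay medium (pH 6.0, -URA) at 1:100 dilution. Compound 23 nl per well; the matching strain lacking NS1 serves as control.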
Giardia FBPA inh: qHTS Assay for Inhibitors of Fructose-1,6-bisphosphate Aldolase from Giardia Lamblia; A8B2U2; purified Giardia FBPA; Potency, µM (titrated, usually from 59.6 µM), for inactives: top-dose activity, negative = inhibition, most hits filed as inhibitors; 290,000 tested, 0.71% active; AID 2451, 2010; also: potency is read from the fitted curve at half-maximal effect; % is scaled to controls: 0 for no effect and ±100 for the full control effect; nearly all actives have a fitted effect of over 55% in size
Target sequence (A8B2U2 whole entry, looked up): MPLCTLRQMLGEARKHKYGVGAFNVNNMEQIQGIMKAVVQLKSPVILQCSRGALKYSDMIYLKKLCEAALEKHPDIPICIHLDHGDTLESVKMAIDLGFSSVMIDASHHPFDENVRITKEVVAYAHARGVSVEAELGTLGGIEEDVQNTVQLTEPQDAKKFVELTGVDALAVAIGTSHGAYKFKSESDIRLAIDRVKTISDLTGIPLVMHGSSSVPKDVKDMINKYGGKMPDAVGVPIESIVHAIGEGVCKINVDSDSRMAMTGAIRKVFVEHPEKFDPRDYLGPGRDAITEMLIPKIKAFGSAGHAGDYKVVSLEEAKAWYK
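Giardia FBPA (40 nM reagent) was preincubated 10 min at RT with compound (up to 57.5 uM final), then substrate plus GAPDH/TPI/NAD/arsenate coupling system with diaphorase/resazurin was added; resorufin fluorescence (525/598 nm) was read after 20 min.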
CHX counter: Cycloheximide Counterscreen for Small Molecule Inhibitors of Shiga Toxin; cell reporter, cycloheximide protein synthesis inhibition counterscreen; 300,000 tested, 12% active; max response, %; in the data active = max response mostly above about 13%, no sharp cut-off; inactive = mostly below about 14%; also: read at 38.3 µM for the half of the compounds with a filed dose; 0% is about no effect
* marks the source's active call; other numbers are inactive results; [ ] = remark or other dose. Hits are enriched below; roughly 14% of the tested compounds scored in any of these assays. Unless noted, calls follow the shape of the dose curve; as a rule, active = well fitted curve in the direction sought with a large enough effect; inconclusive = small, poorly fitted or top-dose-only effect, or another doubt; inactive = no such curve, though single readings can be large; an effect the other way counts as inactive or inconclusive.

How did CCCOc1cccc(C(=O)Nc2cccc(NC(=O)c3ccco3)c2)c1 do in these assays?
Shiga inhibitor: 67; LmPK inhibitor: 0%; NS1 function inh: -83%; Giardia FBPA inh: -2%; CHX counter: 14*

Results for CN1CCN(C(=O)c2ccccc2NC(=O)c2sc3ccccc3c2Cl)CC1 ?
Shiga inhibitor: -9; LmPK inhibitor: 0%; NS1 function inh: -25%; Giardia FBPA inh: 4%; CHX counter: 2

What do the screens show for `COc1cc(OC)c(-c2nc(-c3ccncc3)no2)cc1OC`?
Shiga inhibitor: -7; LmPK inhibitor: 5%; NS1 function inh: -7%; Giardia FBPA inh: 7%; CHX counter: 9

Results for CCCCCCCCCCC/C=C\C(C)(C)/C=C\CCCC(=O)O ?
NS1 function inh: -3%; Giardia FBPA inh: 5%

How did N#Cc1nc(Cc2ccccc2)oc1NCc1ccccc1 do in these assays?
Shiga inhibitor: active; LmPK inhibitor: 5%; NS1 function inh: -17%; Giardia FBPA inh: -10%; CHX counter: 28*

What do the screens show for `COc1cccc2cc(-c3n[nH]c(=S)n3C)oc12`?
Shiga inhibitor: 11; LmPK inhibitor: -12%; Giardia FBPA inh: -7%; CHX counter: -2

What do the screens show for `O=C(/C=C/c1ccccc1)OCCCN=C1NS(=O)(=O)c2ccccc21`?
Shiga inhibitor: -2; LmPK inhibitor: 2%; NS1 function inh: -9%; Giardia FBPA inh: -2%; CHX counter: -3

How did O=C1C2=C(Nc3cc([N+](=O)[O-])ccc3N2)O[C@@H]1c1c[nH]c2ccc(COc3ccccc3)cc12 do in these assays?
NS1 function inh: 13%

What do the screens show for `COc1cc(-c2nc3ccccn3c2/N=C/c2cccc(OC)c2O)ccc1O`?
Shiga inhibitor: 54; LmPK inhibitor: 2%; Giardia FBPA inh: inconclusive; CHX counter: 23*

Results for CC1CCC/C(=N\NC(=S)Nc2ccccc2)C1 (stereo unspecified) ?
Shiga inhibitor: 102*; LmPK inhibitor: -1%; NS1 function inh: 7%; Giardia FBPA inh: -6%; CHX counter: 79*

What do the screens show for `COc1ccc(OC)c(N2C(=NC(=O)C3CCCCC3)SC3CS(=O)(=O)CC32)c1` (stereo unspecified)?
Shiga inhibitor: 10; LmPK inhibitor: 1%; NS1 function inh: -6%; Giardia FBPA inh: -8%; CHX counter: -2

Results for Cc1ccc(NC(=O)CCC(=O)N2CCOc3ccccc32)c(Cl)c1 ?
Shiga inhibitor: 17*; LmPK inhibitor: -3%; NS1 function inh: -7%; Giardia FBPA inh: -5%; CHX counter: 11*

What do the screens show for `COc1ccc(-c2csc(NC(=O)C3=NN(c4ccccc4)C(=O)CC3)n2)cc1`?
Shiga inhibitor: 50; LmPK inhibitor: -2%; Giardia FBPA inh: -5%; CHX counter: 23*

How did Cc1c(-c2ccccc2)n[nH]c1C(=O)NN do in these assays?
Shiga inhibitor: 97*; LmPK inhibitor: 1%; Giardia FBPA inh: 1%; CHX counter: 43*

What do the screens show for `COc1cc(C(=O)NCc2cn3ccccc3n2)cc(OC)c1OC`?
Shiga inhibitor: 12; LmPK inhibitor: 2%; NS1 function inh: -1%; Giardia FBPA inh: 2%; CHX counter: 5

What do the screens show for `CC1(C(=O)OCC(=O)Nc2ccccc2)CC1(Cl)Cl` (stereo unspecified)?
Shiga inhibitor: 67*; LmPK inhibitor: 0%; Giardia FBPA inh: -4%; CHX counter: 34*

What do the screens show for `CC(C)n1cnc2c(Nc3ccc(F)c(Cl)c3)nc(NCCO)nc21`?
Shiga inhibitor: 15; LmPK inhibitor: 6%; NS1 function inh: 5%; Giardia FBPA inh: -3%; CHX counter: -2

What do the screens show for `COCCNC(=O)CCN1N=C(c2ccccc2)CCC1=O`?
Shiga inhibitor: -11; LmPK inhibitor: 1%; NS1 function inh: 2%; Giardia FBPA inh: -5%; CHX counter: -5

How did O=C(O)CCCSc1ccccc1 do in these assays?
NS1 function inh: 2%

How did O=C(NCCCNC(=O)c1ccco1)c1cccc(F)c1 do in these assays?
Shiga inhibitor: -19; LmPK inhibitor: -4%; NS1 function inh: 18%; Giardia FBPA inh: -9%; CHX counter: 3

What do the screens show for `COc1ccc2nc(NC(=O)c3ccc([N+](=O)[O-])o3)sc2c1`?
Shiga inhibitor: 55*; LmPK inhibitor: 2%; NS1 function inh: -6%; Giardia FBPA inh: -24%; CHX counter: 34*

How did Cn1ncc(Cl)c1C(=O)Nc1cccc(Cl)c1 do in these assays?
Shiga inhibitor: 7; LmPK inhibitor: 2%; NS1 function inh: -6%; Giardia FBPA inh: -23%; CHX counter: 10

How did Cc1ccc(OCC(=O)N2CCOCC2)cc1C do in these assays?
Shiga inhibitor: 44*; LmPK inhibitor: -3%; NS1 function inh: -2%; Giardia FBPA inh: 5%; CHX counter: 31*

How did CC(C)CN1C(=O)c2ccc(NC(=O)c3cccs3)cc2C1=O do in these assays?
Shiga inhibitor: 193*; LmPK inhibitor: 9%; NS1 function inh: -82%; Giardia FBPA inh: -4%; CHX counter: 40*

How did O=C(CSCc1ccccc1)N1CCN(c2ccc(F)cc2)CC1 do in these assays?
Shiga inhibitor: 21; LmPK inhibitor: 4%; NS1 function inh: -160%; Giardia FBPA inh: 0%[12.9 µM]; CHX counter: 45*

What do the screens show for `O=S(O)O.O=S(O)O.[Co].[NH2-].[NH2-].[NH2-].[NH2-]`?
NS1 function inh: -1%

What do the screens show for `O=C(O)/C=C/C(=O)NNC(=O)c1cccc(Br)c1`?
Shiga inhibitor: 39*; LmPK inhibitor: -11%; NS1 function inh: -4%; Giardia FBPA inh: 0%; CHX counter: 25*

Results for Cc1cccc(NC(=O)COc2ccc(Br)cc2/C=N/O)c1 ?
Shiga inhibitor: 121*; LmPK inhibitor: -2%; NS1 function inh: -11%; Giardia FBPA inh: 1%; CHX counter: 75*

Results for COC(=O)c1sccc1NC(=O)c1ccc(OC)c([N+](=O)[O-])c1 ?
Shiga inhibitor: -3; LmPK inhibitor: 1%; NS1 function inh: 2%; Giardia FBPA inh: 0%; CHX counter: -1

What do the screens show for `N#C/C(=C\c1c[nH]c2ccccc12)c1nnc2n1CCCCC2`?
Shiga inhibitor: 7; LmPK inhibitor: 1%; NS1 function inh: 5%; Giardia FBPA inh: 6%; CHX counter: 3

Results for COc1ccc(-n2nc(C(=O)NCC(=O)N3CCC4(CC3)OCCO4)c3ccccc3c2=O)cc1Cl ?
Shiga inhibitor: 54*; LmPK inhibitor: 2%; NS1 function inh: -1%; Giardia FBPA inh: 5%; CHX counter: 23*

What do the screens show for `Cc1ccc(CSc2nnc(-c3ccccn3)n2N)cc1`?
Shiga inhibitor: 107*; LmPK inhibitor: 0%; NS1 function inh: -3%; Giardia FBPA inh: 3%; CHX counter: 23*

Results for C/C=C1/NN(CCCN2CCN(c3cccc(Cl)c3)CC2)C(=O)N1CCOc1ccccc1 ?
Shiga inhibitor: -10; Giardia FBPA inh: -9%; CHX counter: 13

Screening data deposited in PubChem BioAssay by National Center for Advancing Translational Sciences (NCATS).
